High-throughput results deposited in PubChem by National Center for Advancing Translational Sciences (NCATS).
Most compounds without a hit are left out; they make up all but 10% or so of the library.
NS1 inh: influenza NS1 inhibition | Potency, µM (series often up to 46.1 µM), inactives show at the top dose activity, positive = more growth | 270,000 compounds, 0.4% hits | AID 2326; note: actives are rising curves; nearly all actives have a fitted effect of over 50% in size
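Read-out: OD600 growth recovery of NS1-expressing budding yeast. Cells grown overnight at 30C in -URA glucose medium, washed, resuspended and diluted 1:100 in 2% galactose assay medium, pH 6.0. Same strain lacking NS1 served as positive control.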
SARS PLpro yeast: inhibitors of SARS-CoV papain-like protease in yeast; S. cerevisiae expressing SARS-CoV PLpro, growth rescue; Potency, µM (highest dose often 32.9 µM), without a hit: top-dose activity, positive = growth rescue, actives largely listed as activators; 330,000 compounds, 0.19% hits; note: 0% is about no effect; nearly all actives have a fitted effect of over 55% in size
Pf growth 96h: P. falciparum growth inhibition at 96 hour, primary screen for plastid delayed-death inhibitors | P. falciparum luciferase reporter growth, 96 h | Potency, µM (highest dose often 28.7 µM), for the others: top-dose activity change, negative = inhibition, most hits filed as inhibitors | 320,000 compounds, 6.9% hits; active = well fitted inhibition curve with a large enough effect; inconclusive = small, poorly fitted or top-dose-only effect, or another doubt; inactive = no such curve, though single readings can be large or run the other way; note: % is set by controls: 0 for no effect and ±100 for the full control effect
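Luminescence readout: decreased luciferase signal marks inhibited growth of reporter-expressing P. falciparum in infected red cells (2% hematocrit, 0.05% parasitemia final), exposed to compound two generations (96 h, 37 C, 5% CO2).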
Pf growth 48h: inhibits P. falciparum growth in the first generation, 48 h; 310,000 compounds, 5.9% hits; AID 504832; Potency, µM (top dose mostly 28.7 µM), for inactives: at the top dose activity change, negative = inhibition, actives largely listed as inhibitors; P. falciparum luciferase growth in erythrocytes, 48 h; active = well fitted inhibition curve with a large enough effect; inconclusive = small, poorly fitted or top-dose-only effect, or another doubt; inactive = no such curve, though single readings can be large or run the other way; note: % is set by controls: 0 for no effect and ±100 for the full control effect
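In quantitative HTS format, infected erythrocytes bearing luciferase-reporter parasites were treated for a single generation at 37 C. Luminescence after adding detection reagent served as the growth measure.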
* marks the source's active call; other numbers are inactive results; [ ] = remark or other dose. Unless noted, calls come from the whole dose curve. Potency is the fitted concentration of half-maximal effect.

How did COc1ccccc1NC(=O)CN1CCC(C(=O)c2ccc(F)cc2)CC1 do in these assays?
NS1 inh: -28%; SARS PLpro yeast: 0%; Pf growth 96h: -2%; Pf growth 48h: 6%

Results for COc1ccc(CC(=O)Nc2cccc(S(=O)(=O)N3CCCC3)c2)cc1OC ?
SARS PLpro yeast: -2%; Pf growth 96h: inconclusive; Pf growth 48h: inconclusive

Results for Fc1ccccc1C1c2[nH]c3ccccc3c2CCN1CCCn1cccn1 (stereo unspecified) ?
NS1 inh: -1%; SARS PLpro yeast: 0%; Pf growth 96h: 8%; Pf growth 48h: inconclusive

Results for O=C(c1ccc(Cl)cc1)N(Cc1ccco1)C1CCS(=O)(=O)C1 (stereo unspecified) ?
NS1 inh: -9%; SARS PLpro yeast: 4%; Pf growth 96h: 7%; Pf growth 48h: 2%

Results for C#CCOCCOCCOCCNc1nc(N2CCN(C(=O)[C@H]([C@@H](C)CC)n3cc([C@@H](N)Cc4ccc(O)cc4)nn3)CC2)nc(N2CCN(C(=O)[C@H]([C@@H](C)CC)n3cc([C@@H](N)CC(C)C)nn3)CC2)n1 ?
NS1 inh: -5%; SARS PLpro yeast: -1%; Pf growth 96h: 1.5µM*; Pf growth 48h: 1.9µM*

What do the screens show for `Cc1ccc(NC(=S)NCc2ccc(Cl)cc2)c(C)c1`?
NS1 inh: inconclusive; SARS PLpro yeast: 0%; Pf growth 96h: inconclusive; Pf growth 48h: 10µM*

How did CN(C)CCOc1nc(-c2ccccc2)nc2c1oc1ccccc12 do in these assays?
NS1 inh: -52%; SARS PLpro yeast: -4%; Pf growth 96h: 10µM*; Pf growth 48h: 9.3µM*

How did O=[N+]([O-])c1ccc(OC/C=C2\Oc3ccc([N+](=O)[O-])cc3C2N2CCOCC2)cc1 (stereo unspecified) do in these assays?
NS1 inh: 14%; SARS PLpro yeast: -7%; Pf growth 96h: 8%; Pf growth 48h: inconclusive

How did COc1ccc(CN2CCCCC2c2cccnc2)cc1C (stereo unspecified) do in these assays?
NS1 inh: -3%; SARS PLpro yeast: -2%; Pf growth 96h: 27%; Pf growth 48h: 13µM*

How did Cc1ccc(NC(=O)CCCCCN2C(=O)[C@@H]3Cc4ccccc4CN3C2=O)c(Cl)c1 do in these assays?
NS1 inh: -34%; SARS PLpro yeast: -3%; Pf growth 96h: inconclusive; Pf growth 48h: inconclusive

How did NCCCCCc1nnc(SCC(N)=O)o1 do in these assays?
SARS PLpro yeast: -2%; Pf growth 96h: 45%; Pf growth 48h: inconclusive

How did CC(C)(C)OC(=O)N1CCC(c2c(C(=O)N3CCN(C(=O)c4ccco4)CC3)cnn2-c2ccc(F)cc2F)CC1 do in these assays?
NS1 inh: -5%; SARS PLpro yeast: inconclusive; Pf growth 96h: 50%; Pf growth 48h: 9.3µM*

Results for COc1ccc(Cn2nnnc2C(c2ccccn2)N2CCN(c3cc(Cl)ccc3C)CC2)cc1 (stereo unspecified) ?
NS1 inh: -5%; SARS PLpro yeast: -7%; Pf growth 48h: 12µM*

How did COC(=O)c1cc(C(=O)Nc2ccc(S(=O)(=O)NC(C)(C)C)cc2)cc([N+](=O)[O-])c1 do in these assays?
NS1 inh: 29%; SARS PLpro yeast: 0%; Pf growth 96h: 2.6µM*; Pf growth 48h: inconclusive

How did c1ccc(C2[C@H]3CN(CC4CCCCC4)[C@H](c4ccccc4)C34CC2(c2cccnc2)C4)cc1 (stereo partly specified) do in these assays?
NS1 inh: -2%; SARS PLpro yeast: -2%; Pf growth 96h: inconclusive; Pf growth 48h: 4.1µM*

What do the screens show for `N=c1c(C(=O)NCc2ccc(F)cc2)cc2c(=O)n3ccccc3nc2n1Cc1cccnc1`?
NS1 inh: 9%; SARS PLpro yeast: -5%; Pf growth 96h: 5.9µM*

What do the screens show for `CC(=O)c1ccc(OCc2cc(C(=O)NC3CCCCC3)no2)cc1`?
NS1 inh: -5%; SARS PLpro yeast: 3%; Pf growth 96h: 0%; Pf growth 48h: 41%

What do the screens show for `Cc1ccc(N2CN(CCc3ccccc3)CNC2=S)cc1`?
NS1 inh: -1%; SARS PLpro yeast: 0%; Pf growth 96h: inconclusive; Pf growth 48h: 9.3µM*

What do the screens show for `O=C(COC(=O)C1C2CC3OC(=O)C1C3C2)Nc1ccccc1` (stereo unspecified)?
NS1 inh: 1%; SARS PLpro yeast: 2%; Pf growth 96h: inconclusive; Pf growth 48h: 9%

What do the screens show for `O=C(c1ccc2c(c1)OCO2)C1CCCN(Cc2ccc(OC(F)F)cc2)C1` (stereo unspecified)?
NS1 inh: 1%; SARS PLpro yeast: -4%; Pf growth 96h: 10µM*; Pf growth 48h: 25%

Results for CCC[C@@H]1O[C@@H]2C[C@@H]3[C@H]4CCC5=CC(=O)C=C[C@@]5(C)[C@H]4[C@H](O)C[C@@]3(C)[C@@]2(C(=O)CO)O1 ?
Pf growth 96h: 4.8µM*; Pf growth 48h: 11µM*

What do the screens show for `CCc1ccc(NC(=O)CCn2nc(C)c(S(=O)(=O)N3CCCCC3)c2C)cc1`?
NS1 inh: 3%; SARS PLpro yeast: 2%; Pf growth 96h: 31%; Pf growth 48h: 9%

What do the screens show for `Cc1cccc(N=Cc2[nH]c3ccc(Br)c(Cl)c3c2O)c1`?
NS1 inh: -8%; SARS PLpro yeast: 8%; Pf growth 96h: 4%; Pf growth 48h: 15µM*

What do the screens show for `COc1ccc(S(=O)(=O)Nc2ccccn2)cc1C(=O)Nc1ccccc1`?
NS1 inh: 8%; SARS PLpro yeast: -1%; Pf growth 96h: inconclusive; Pf growth 48h: 12%

How did Brc1cccc(CNCC2CCCO2)c1 (stereo unspecified) do in these assays?
NS1 inh: -4%; SARS PLpro yeast: -2%; Pf growth 96h: -3%; Pf growth 48h: 35%

Results for CCCCCn1c(CNC(=O)c2cccs2)nc2ccccc21 ?
NS1 inh: -7%; SARS PLpro yeast: -3%; Pf growth 96h: 0.59µM*; Pf growth 48h: inconclusive

Results for CN(C(=O)c1ccc2c(=O)n3c(nc2c1)CCCCC3)c1cccc(Cl)c1 ?
NS1 inh: 8%; SARS PLpro yeast: -2%; Pf growth 96h: inconclusive; Pf growth 48h: -19%

What do the screens show for `CCC(C)OC(=O)c1c(N)n(Cc2cccs2)c2nc3ccccc3nc12` (stereo unspecified)?
NS1 inh: 10%; SARS PLpro yeast: -1%; Pf growth 48h: 0%

Results for COC(=O)C1=C(c2ccc(Cl)c(C(F)(F)F)c2)C[C@@H]2CC[C@H]1N2C(=O)N1CCCC1 ?
SARS PLpro yeast: -2%; Pf growth 96h: inconclusive; Pf growth 48h: 12µM*

What do the screens show for `CCCCN(C)Cc1cc(=O)oc2ccc3ccccc3c12`?
NS1 inh: 0%; SARS PLpro yeast: 1%; Pf growth 96h: 17%; Pf growth 48h: -14%

Results for C=CCn1c(SCCOc2ccc(OC)cc2)nnc1C(CO)NC(=O)c1ccc(OC)cc1 (stereo unspecified) ?
NS1 inh: -6%; SARS PLpro yeast: 4%; Pf growth 96h: inconclusive

How did CC(C)(C)C(=O)Nc1ccc(-c2csnn2)cc1 do in these assays?
NS1 inh: -4%; SARS PLpro yeast: 0%; Pf growth 96h: 128%; Pf growth 48h: 79%

How did Cc1ccc(OCCC(=O)NNC(=O)c2ccc(Br)cc2)cc1 do in these assays?
SARS PLpro yeast: 5%

How did CCCCn1c(NS(=O)(=O)c2ccc(C)cc2)c(S(=O)(=O)c2ccccc2)c2nc3ccccc3nc21 do in these assays?
NS1 inh: 6%; SARS PLpro yeast: -7%; Pf growth 96h: 4.1µM*; Pf growth 48h: inconclusive

What do the screens show for `Cc1ccc(-n2cc(CN3CCN(Cc4nccn4C)CC3)c(-c3ccc(F)cc3)n2)cc1`?
NS1 inh: 3%; SARS PLpro yeast: -1%; Pf growth 96h: inconclusive; Pf growth 48h: 6.6µM*
